Rows were chosen to be rich in hits. Some 15% of all compounds tested hit in one or more screens of this group.
Pf growth 48h: Primary qHTS for delayed death inhibitors of the malarial parasite plastid, 48 hour incubation. actives 5.9% (n = 310,000). Potency, µM (top dose mostly 28.7 µM), most hits filed as inhibitors. P. falciparum luciferase growth in erythrocytes, 48 h
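Luminescence readout; reporter = integrated firefly luciferase in P. falciparum. RBC culture at 2% hematocrit, 0.1% parasitemia final, 37 C/5% CO2; decreased signal taken as growth inhibition.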
Pf growth 96h: Primary qHTS for delayed death inhibitors of the malarial parasite plastid, 96 hour incubation; actives 6.9% (n = 320,000); Potency, µM (top dose mostly 28.7 µM), hits mostly inhibitors; P. falciparum luciferase reporter growth, 96 h; AID 504834, 2011
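Cell-based qHTS: luciferase-tagged P. falciparum in erythrocytes (2% hematocrit, 0.05% parasitemia final) incubated with compounds for 96 hours, 37 C, 5% CO2; luciferase detection reagent then added and luminescence measured.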
HCMV inh: qHTS Assay for inhibitors of the human cytomegalovirus (HCMV); activity change, negative = inhibition, % at 57.5 µM; actives 4.5% (n = 410,000); HFF cells, HCMV-luciferase reporter, 72 h; stronger effect = lower value; in the data active = activity change below about -60%; inconclusive = no clear call, values can overlap the other calls; inactive = above about -39%
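Cell-based, HFFs, 1000 cells/well, 16 h 37C; cpds in DMSO + HCMV-luc, MOI 1 PFU/cell; 72 h 37C; OneGlo luminescence after 5 min RT; norm. to buffer vs Salinomycin 10uM.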
HCV inhibitor: qHTS Assay for Inhibitors of Hepatitis C Virus (HCV) | Huh7.5.1 HCVcc-Cre infection, luciferase reporter, 44 h | Potency, µM (doses to about 41.8 µM), hits mostly inhibitors | actives 3.4% (n = 340,000)
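After 44 h co-culture of compound, cells and HCVcc-Cre (~0.5 moi), substrate is added for 15 min at room temperature and luciferase measured over 15 sec. Cells were seeded at 1,000/well and pre-cultured 4 h.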
Sm TGR inh: qHTS Assay for the Inhibitors of Schistosoma Mansoni Peroxiredoxins; Schistosoma mansoni thioredoxin glutathione reductase (TGR), Q962Y6; AID 485364, 2010; actives 3% (n = 360,000); Potency, µM (series often up to 114 µM), hits mostly inhibitors; purified TGR, DTNB reduction, TNB absorbance 405 nm; also: nearly all actives have a fitted effect of over 60% in size
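First, TGR (20 nM dispensed) and NADPH were mixed with compound. Second, a 15 min room-temperature incubation followed. Third, further NADPH and then DTNB were added to start the reaction. Finally, TNB absorbance was monitored kinetically.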
SARS PLpro yeast: qHTS of Yeast-based Assay for SARS-CoV PLP; S. cerevisiae expressing SARS-CoV PLpro, growth rescue; Potency, µM (top dose mostly 32.9 µM), most hits filed as activators; actives 0.19% (n = 330,000); calls by dose curve; also: nearly all actives have a fitted effect of over 55% in size
Numbers stand for hits; - = inactive; ? = inconclusive; . = no result given; [ ] = remark or other dose. Unless noted, calls follow the shape of the dose curve; as a rule, active = well fitted curve in the direction sought with a large enough effect; inconclusive = small, poorly fitted or top-dose-only effect, or another doubt; inactive = no such curve, though single readings can be large; an effect the other way counts as inactive or inconclusive.

SMILES	Pf growth 48h	Pf growth 96h	HCMV inh	HCV inhibitor	Sm TGR inh	SARS PLpro yeast
CCc1cc(C(=O)N2CCN(S(=O)(=O)c3cc(C)ccc3C)CC2)sc1C	13.1µM	?	-	?	-	-
Oc1ccccc1CC=NC1CCCCC1	.	.	-	-	.	.
CC(=O)c1cn(CCOc2cc(C)ccc2C)c2ccccc12	?	?	-	1.78µM	-	-
CC(=O)c1sc(N/N=C/c2cccc(O)c2)nc1C	-	-	-	-	-	-
O=C(OCc1nnc(-c2ccc([N+](=O)[O-])cc2)o1)c1ccc(F)c(S(=O)(=O)N2CCOCC2)c1	-	-	-67	-	-	-
c1ccc(CN2c3ccccc3-c3nc4ccccc4n3C2c2ccccn2)cc1 (stereo not given)	7.38µM	4.15µM	?	-	-	-
O=C(CSc1c2c(nc3ccc(Cl)cc13)CCCC2)NCc1ccccc1Cl	.	.	-	.	-	.
COc1ccc(C2=NCC(C)n3c2c2ccccc2[n+]3[O-])cc1 (stereo not given)	.	.	-	.	.	.
O=C(N/N=C/c1sc(N2CCOCC2)nc1-c1ccccc1)c1ccccc1O	5.2µM	1.9µM	-	?	-	-
Cc1ccc(C)c(Nc2nn3c(=O)c4ccc(C(=O)NCc5cccs5)cc4nc3s2)c1	.	.	-99	.	-	.
O=c1[nH]c(NCc2ccco2)nnc1Cc1ccccc1Cl	-	-	-	-	-	.
O=C(NCc1ccccc1Cl)C1CCCN(C(=O)c2cnn(-c3ccc(F)cc3)c2-n2cccc2)C1 (stereo not given)	.	.	-	.	-	.
COc1cccc2c1Oc1ncccc1N(C(=O)CCC(=O)NCc1ccccc1)C2	?	-	-	-	-	-
COCc1ccc([C@@H]2C[C@H]3CN(Cc4cccnc4)C(=O)[C@]34CCCN24)o1	-	?	-	-	45µM	-
Cc1n[nH]c2c([N+](=O)[O-])c(=O)[nH]c(=O)n12	.	.	-71	-	.	.
COc1ccc(C(=O)NCCSc2c(C)[nH]c3ccccc23)cc1	.	.	-96	.	-	.
Cc1onc(-c2ccccc2)c1C(=O)Nc1ccccc1NC(=O)c1c(-c2ccccc2)noc1C	?	?	-	-	-	?
CC(=O)c1cccc(NC(=O)COc2ccc3oc(=O)cc(C)c3c2)c1	?	?	-	16µM	-	-
O=C(Nc1ccc(-c2nc3ccccc3[nH]2)cc1)c1cccc(N2C(=O)CCC2=O)c1	-	-	-	-	-	-
Cc1cc(C)cc(NC(=S)Nc2ccc(Cl)c(Cl)c2)c1	13µM	-	-68	-	-	-
CCCn1c(NC(=O)CSCC(=O)Nc2cc(C)on2)nc2ccccc21	?	?	-	?	-	-
O=c1cc(COc2ccc(Cl)cc2Cl)nc2scc(-c3ccccc3)n12	.	.	-	.	-	.
CCc1ccccc1NC(=O)COc1ccc2c(c1)OCO2	-	-	-	-	-	-
C=CCOC(=O)Nc1c(C(=O)OC)[nH]c2ccccc12	?	-	-	10µM	-	-
O=C(CN1C(=O)c2ccccc2S1(=O)=O)Nc1cc(S(=O)(=O)N2CCCCC2)ccc1Cl	-	?	-	-	-	-
SMILES	Pf growth 48h	Pf growth 96h	HCMV inh	HCV inhibitor	Sm TGR inh	SARS PLpro yeast
Cc1ccccc1-c1nc(CS(=O)(=O)CC(=O)N2CCOCC2)c(C)o1	-	?	-	-	16µM	-
COc1ccccc1NS(=O)(=O)c1cc(NC(=O)c2ccc3ccccc3n2)ccc1Cl	-	-	-	-	-	-
COc1ccc2[nH]c3c(=O)n4c(nc3c2c1)SCC4	-	10µM	-	-	-	-
O=C(Nc1ccc(Cl)c(Cl)c1)C1CCCCC1	-	-	-	-	-	-
O=C(CSc1nnc(-c2cccnc2)n1Cc1ccco1)N1c2ccccc2Sc2ccccc21	?	?	-	-	25µM	-
Cc1ccc(OCC(=O)Nc2nonc2-c2ccc(C)c(C)c2)cc1C	.	.	-	.	-	.
COc1cc2c(c(OC)c1OC)-c1ccc(OC)c(=O)cc1C(NC(=O)c1ccccc1)CC2 (stereo not given)	.	.	-75	-	.	.
COC(=O)c1sc2nc(N3CCCCC3)c3c(c2c1N)CCCC3	.	?	-	13µM	-	-
Cc1ccc2c(c1)cc1c(=O)n(CC(=O)N3CCCCC3)nc(C)n12	.	.	-	.	-	.
Cc1nn(C)cc1CNCc1c(C(=O)N2CCCCC2)nc2c(C)cccn12	-	-	-	-	.	-
COCCCn1c(SCC(=O)Nc2ccccc2OC)nc2c(sc3ccccc32)c1=O	.	.	?	.	-	.
Cc1cc(N2CCOCC2)n2nc(C)c(-c3ccccc3)c2n1	-	.	-	11µM	-	-
O=C1/C(=C/c2ccccc2)Nc2ccccc21	?	3.7µM	-	-	-	-
O=C(COC(=O)c1ccccc1Nc1ccc(SC(F)F)cc1)NC1CC1	?	-	-71	-	-	-
Cc1cc(OCC(O)CN)ccc1Cl (stereo not given)	-	0.74µM	-	-	-	-
O=C1N/C(=C/c2ccc(N3CCCC3)cc2)C(=O)N1c1ccccc1	-	?	-	-	-	-
Cc1cc(/N=C/C=C2\N(C)c3ccccc3C2(C)C)n(CCC#N)n1	?	-[5.75 µM]	?	11µM	-	-
Cc1cc2nc(CCN(Cc3cccnc3)C(=S)Nc3ccccc3)[nH]c2cc1C	12µM	7.4µM	-	?	-	-
CCN(CC(=O)NCc1cccs1)C(=O)/C=C/c1cccc(Cl)c1Cl	-	-	-	-	-	-
O=C(O)c1cccc(Nc2ncnc3ccc(Br)cc23)c1	-	-	-	-	-	-
NC(=O)CSc1nnc(-c2cccs2)n1Cc1ccco1	-	-	-	-	-	-
CCCCCCN1C2=NCCCN2c2ccccc21	?	12µM	?	?	-	-
CCN(CC(=O)Nc1c(F)cccc1F)C(=O)c1ccc2c(c1)OCCO2	-	-	-	-	-	.
CN1CCN(CCCC(=O)c2ccc(F)cc2)CC1	-	?	-	-	-	-
COc1ccc(S(=O)(=O)CCC(=O)NCc2ccc(C)o2)cc1	-	-	-	-	?	-

Source: PubChem (National Center for Advancing Translational Sciences (NCATS))
